Activity calls are given as the source filed them. Rule for the calls: active = hit-call score of the fitted dose curve at least 0.9, where 1 is the maximum; inactive = score below 0.9.
Columns and labels:
Conditions in all cases: mRNA level, 48 h; actives raise or lower the signal
[1] = read-out: succinate dehydrogenase complex iron sulfur subunit B (SDHB), SDHB (gene 6390); test: LTEA_HepaRG_SDHB: Life Technologies and Expression Analysis (LTEA) Assay for succinate dehydrogenase complex iron sulfur subunit B (SDHB) using HepaRG (AID 2283528)
Procedure, shortened: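 Readout is SDHB transcript level by qRT-PCR, normalised to three housekeeping genes and fitted bidirectionally against 0.5% DMSO vehicle. Human HepaRG cells were treated for 48 h at up to 100 uM.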

[2] = read-out: Signal transducer and activator of transcription 3 (Homo sapiens) (UniProt P40763); test: LTEA_HepaRG_STAT3: Life Technologies and Expression Analysis (LTEA) Assay for Signal transducer and activator of transcription (STAT3) using HepaRG (AID 2283529)
Procedure, shortened: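 In this transcriptional endpoint, HepaRG cultures receive test chemicals at up to 100 uM for 48 h, tested in duplicate. STAT3 mRNA is normalized to ACTB, GAPDH and POLR2A.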

[3] = read-out: solute carrier (SLCO1B1), SLCO1B1 (gene 10599); test: LTEA_HepaRG_SLCO1B1: Life Technologies and Expression Analysis (LTEA) Assay for solute carrier (SLCO1B1) using HepaRG (AID 2283530)
Procedure, shortened: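 SLCO1B1 transcript levels were quantified by TaqMan qRT-PCR using three housekeeping genes for normalization. This followed 48 h chemical exposure (100 uM top, half-log, 8 points, 0.5% DMSO) of HepaRG liver cells, with gain or loss fitted relative to DMSO.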

[4] = read-out: sulfotransferase 2A1 (SULT2A1), SULT2A1 (gene 6822); test: LTEA_HepaRG_SULT2A1: Life Technologies and Expression Analysis (LTEA) Assay for sulfotransferase 2A1 (SULT2A1) using HepaRG (AID 2283531)
Procedure, shortened: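 Expression change of SULT2A1, by qRT-PCR with three housekeeping-gene normalization, was scored bidirectionally versus DMSO. Cells: differentiated HepaRG, dosed in duplicate for 48 h across 8 points, highest 100 µM, half-log dilution, 0.5% DMSO.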

[5] = read-out: Transforming Growth Factor (TGFA), TGFA (gene 7039); test: LTEA_HepaRG_TGFA: Life Technologies and Expression Analysis (LTEA) Assay for Transforming Growth Factor (TGFA) using HepaRG (AID 2283532)
Procedure, shortened: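 Gene expression of TGFA was quantified by qRT-PCR after human HepaRG cells were treated for 48 h with test chemicals (eight concentrations, highest 100 uM, 0.5% DMSO). Activity in either direction was fitted relative to DMSO.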

[6] = read-out: TIMP1, TIMP1 (gene 7076); test: LTEA_HepaRG_TIMP1: Life Technologies and Expression Analysis (LTEA) Assay for TIMP1 using HepaRG (AID 2283534)
Procedure, shortened: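 Bidirectional change in TIMP1 transcript versus 0.5% DMSO, measured by TaqMan qRT-PCR with three housekeeping genes for normalization. HepaRG human liver cells dosed 48 h in duplicate, top concentration 100 uM with half-log dilutions.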

[7] = read-out: Tumor necrosis factor receptor 1 (TNFRSF1A), TNFRSF1A (gene 7132); test: LTEA_HepaRG_TNFRSF1A: Life Technologies and Expression Analysis (LTEA) Assay for Tumor necrosis factor receptor 1 (TNFRSF1A) using HepaRG (AID 2283535)
Procedure, shortened: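 mRNA measured by qRT-PCR (TaqMan, Fluidigm arrays) against ACTB/GAPDH/POLR2A housekeepers after 48 h chemical exposure of HepaRG cells. Top concentration 100 uM, half-log 8-point series, duplicates; vehicle 0.5% DMSO, both fit directions.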

[8] = read-out: Thyroid Hormone Responsive (THRSP), THRSP (gene 7069); test: LTEA_HepaRG_THRSP: Life Technologies and Expression Analysis (LTEA) Assay for Thyroid Hormone Responsive (THRSP) using HepaRG (AID 2283536)
Procedure, shortened: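 Cell model: human HepaRG, approx. 100,000 cells/well, 0.5% DMSO vehicle. Exposure lasts 48 h; phenobarbital 1 mM serves as induction positive control. Gene expression is measured by qRT-PCR against three endogenous control genes.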

[9] = read-out: Cellular tumor antigen p53 (Homo sapiens) (UniProt P04637); test: LTEA_HepaRG_TP53: Life Technologies and Expression Analysis (LTEA) Assay for Tumor Protein P53 (TP53) using HepaRG (AID 2283537)
Procedure, shortened: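 Read-out is TP53 transcript level by microfluidic qRT-PCR, normalised to three housekeeping genes and fitted bidirectionally against DMSO. Human HepaRG cells received compounds for 48 h, highest concentration 100 uM.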

[10] = read-out: Transforming Growth Factor (TGFB1), TGFB1 (gene 7040); test: LTEA_HepaRG_TGFB1: Life Technologies and Expression Analysis (LTEA) Assay for Transforming Growth Factor (TGFB1) Transporter using HepaRG (AID 2283533)
Procedure, shortened: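 TGFB1 transcript measured by qRT-PCR with normalisation to three housekeeping genes (ACTB, GAPDH, POLR2A); human HepaRG line treated in duplicate for 48 hr with an 8-point series topping at 100 uM, 0.5% DMSO vehicle, bidirectionally fitted.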

Measured: AC50

Chain of Signal transducer and activator of transcription 3 (Homo sapiens) (P40763 whole entry, looked up): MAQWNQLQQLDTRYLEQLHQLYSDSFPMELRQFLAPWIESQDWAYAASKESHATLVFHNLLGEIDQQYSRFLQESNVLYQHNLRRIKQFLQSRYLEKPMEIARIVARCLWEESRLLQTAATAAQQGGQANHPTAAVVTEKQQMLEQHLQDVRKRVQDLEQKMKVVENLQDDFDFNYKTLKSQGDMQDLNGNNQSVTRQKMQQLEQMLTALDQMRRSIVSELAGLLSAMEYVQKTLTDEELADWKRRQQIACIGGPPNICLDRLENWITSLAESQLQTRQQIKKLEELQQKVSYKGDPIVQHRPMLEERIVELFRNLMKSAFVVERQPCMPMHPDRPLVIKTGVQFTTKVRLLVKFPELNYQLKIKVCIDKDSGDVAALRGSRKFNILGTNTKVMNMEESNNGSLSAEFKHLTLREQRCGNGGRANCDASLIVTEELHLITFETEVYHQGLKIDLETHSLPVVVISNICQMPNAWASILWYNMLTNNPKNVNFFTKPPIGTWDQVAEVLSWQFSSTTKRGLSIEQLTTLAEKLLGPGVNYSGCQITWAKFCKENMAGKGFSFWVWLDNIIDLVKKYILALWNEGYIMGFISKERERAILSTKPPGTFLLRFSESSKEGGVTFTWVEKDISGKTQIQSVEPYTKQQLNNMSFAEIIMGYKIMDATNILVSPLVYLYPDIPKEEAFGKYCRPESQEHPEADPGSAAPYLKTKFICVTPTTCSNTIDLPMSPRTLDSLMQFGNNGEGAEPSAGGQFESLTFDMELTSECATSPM
Chain of Cellular tumor antigen p53 (Homo sapiens) (P04637 whole entry, looked up): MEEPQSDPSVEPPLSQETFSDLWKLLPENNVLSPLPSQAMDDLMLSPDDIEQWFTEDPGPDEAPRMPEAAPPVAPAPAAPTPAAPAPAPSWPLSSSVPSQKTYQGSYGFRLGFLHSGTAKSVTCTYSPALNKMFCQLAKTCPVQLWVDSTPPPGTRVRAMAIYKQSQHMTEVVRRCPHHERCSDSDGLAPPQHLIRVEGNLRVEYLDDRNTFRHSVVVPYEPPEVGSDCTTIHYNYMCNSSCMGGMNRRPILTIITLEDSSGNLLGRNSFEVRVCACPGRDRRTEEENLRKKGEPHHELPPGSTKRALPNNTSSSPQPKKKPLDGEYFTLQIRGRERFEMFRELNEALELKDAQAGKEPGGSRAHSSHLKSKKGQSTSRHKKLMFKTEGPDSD

O=c1c(-c2ccc(O)cc2)coc2cc(O)ccc12
not listed: [10]
inactive: all other assays above

OC1CCCCC1
not listed: [4]
inactive: all other assays above

Cc1oc(-c2ccccc2)nc1CCOc1ccc(C[C@H](Nc2ccccc2C(=O)c2ccccc2)C(=O)O)cc1
active: [1] 26.1 µM | [2] 21.2 µM | [3] 23.4 µM | [4] 23.4 µM | [5] 0.0617 µM | [7] 26.7 µM | [8] 24 µM | [9] 86.1 µM
inactive: [6]

OCCC(F)(F)C(F)(F)C(F)(F)C(F)(F)C(F)(F)C(F)(F)C(F)(F)C(F)(F)F
not listed: [10]
inactive: all other assays above

CC[C@H](C)[C@@H](C(=O)O)n1sc2ccccc2c1=O
not listed: [4]
inactive: all other assays above

OC1CCC(C2CCCCC2)CC1 (centres undefined)
inactive: all assays above

NC(=O)N1C(=O)C(C(=O)c2cc(Cl)cs2)c2cc(F)c(Cl)cc21 (centres undefined)
active: [1] 26.2 µM | [3] 19.3 µM | [4] 34.2 µM | [5] 89.3 µM | [6] 85.2 µM | [7] 40.2 µM | [8] 17.7 µM | [9] 94.4 µM
inactive: [2]

CCCCCCCCCCCCc1ccccc1S(=O)(=O)O
active: [3] 79.6 µM | [5] 32.5 µM | [8] 5.53 µM | [9] 58.1 µM
not listed: [4]
inactive: all other assays above

c1ccc2c(c1)ccc1ccccc12
inactive: all assays above

ClC1=C(Cl)C(Cl)(Cl)C(Cl)=C1Cl
not listed: [10]
inactive: all other assays above

CCC(C)(C)C1CCC(O)CC1 (centres undefined)
not listed: [10]
inactive: all other assays above

CCCCCCCCOC(=O)CCCCCCCCC(=O)OCCCCCCCC
not listed: [10]
inactive: all other assays above

CCc1nn(C2CCCCC2)c2cc(C3(C#N)CCC(C(=O)O)CC3)ccc12 (centres undefined)
active: [3] 56.2 µM | [5] 65.5 µM | [10] 33.2 µM | [6] 33.8 µM | [8] 79.3 µM | [9] 50 µM
inactive: [1] | [2] | [7]

CCCCOCCO
not listed: [10]
inactive: all other assays above

CCc1ccc(CCOc2ccc(CC3SC(=O)NC3=O)cc2)nc1 (centres undefined)
active: [3] 67.5 µM | [5] 24 µM | [8] 83.8 µM | [9] 80.4 µM
not listed: [4]
inactive: all other assays above

Oc1cc2ccccc2c2ccccc12
not listed: [4]
inactive: all other assays above

CC#C[C@]1(O)CC[C@H]2[C@@H]3CCC4=CC(=O)CCC4=C3[C@@H](c3ccc(N(C)C)cc3)C[C@@]21C
inactive: [2] | [7]
active: [1] 26.2 µM | [3] 84.2 µM | [4] 57.4 µM | [5] 44.9 µM | [6] 83.9 µM | [8] 11.3 µM | [9] 20.4 µM

CC[C@H](c1ccc(O)cc1)[C@@H](CC)c1ccc(O)cc1
active: [1] 79.4 µM | [2] 93.8 µM | [3] 92.8 µM | [4] 79.7 µM | [10] 79.5 µM | [7] 93.4 µM | [9] 80.1 µM
inactive: [5] | [6] | [8]

C[C@@H]1C[C@H]2[C@@H]3CCC4=CC(=O)C=C[C@]4(C)[C@@]3(F)[C@@H](O)C[C@]2(C)[C@@]1(O)C(=O)COP(=O)(O)O
not listed: [4]
inactive: all other assays above

c1ccc2c(c1)Cc1ccccc1-2
not listed: [10]
inactive: all other assays above

O=C(OCCOCCOC(=O)c1ccccc1)c1ccccc1
inactive: all assays above

COCC(C)O (centres undefined)
inactive: all assays above

CN1CCC[C@H]1c1cccnc1
not listed: [9]
inactive: all other assays above

Oc1cccc(O)c1
not listed: [4]
inactive: all other assays above

CCN(CC)CCNc1ccc(CNC=O)c2sc3ccc(OC)cc3c(=O)c12
inactive: [1] | [3] | [10] | [6]
active: [2] 83.4 µM | [4] 76 µM | [5] 12.5 µM | [7] 43.5 µM | [8] 12.8 µM | [9] 16.6 µM

C=C(C)C(=O)OCCC(F)(F)C(F)(F)C(F)(F)C(F)(F)C(F)(F)C(F)(F)F
not listed: [10]
inactive: all other assays above

CN(C)C=O
inactive: all assays above

O=C(O)Cc1cc(I)c(Oc2cc(I)c(O)c(I)c2)c(I)c1
active: [1] 62.9 µM | [3] 56.2 µM | [4] 52.4 µM | [10] 56.4 µM | [7] 55.3 µM | [8] 56 µM | [9] 59.1 µM
inactive: [2] | [5] | [6]

CC(O)CO (centres undefined)
not listed: [4]
inactive: all other assays above
